Sampled rows, rich in hits. Any-hit rate of the full collection: about 3.6%.
mHTT-CaM PPI inh: mutant huntingtin-calmodulin interaction inhibitors – biochemical, AlphaScreen, primary screen; P42858; AlphaScreen His-mHTT/GST-CaM binding, luminescence; inhibition, % at 15 µM; 190,000 tested, 3.6% active
Pf apPOL inh: Pf-apPOL inhibitors, biochemical, fluorescence; Recombinant Pf-apPOL, molecular beacon fluorescence, 1.5 h; inhibition, % at 10 µM; 210,000 tested, 0.25% active
Large screens that a line does not name were inactive. Rule as the data show it: active = inhibition above about 50%; inactive = the rest.

O=C(SCc1cccc(C(F)(F)F)c1)c1ccc(Cl)c(Cl)c1	none (no result: mHTT-CaM PPI inh)
Cc1ccc(C)c(S(=O)(=O)N=C2C=CC(=O)c3ccccc32)c1	mHTT-CaM PPI inh 96
NS(=O)(=O)c1ccc(NC(=O)CN2CC(=O)Oc3ccccc32)cc1	mHTT-CaM PPI inh 97.9
O=C(NCCCN1CCCc2ccccc21)C1CCc2nc(N3CCCCC3)ncc2C1 (stereo not drawn)	mHTT-CaM PPI inh 53.9
CCN1CCC2(CC1)N=C(c1ccc(F)cc1)CC(c1cc(Cl)ccc1O)N2 (stereo not drawn)	none
COCC(=O)NC1CCc2[nH]c3c(C)cccc3c2C1 (stereo not drawn)	none
OCCNc1nc2nonc2nc1Nc1ccccc1	none
CCCCN(CCCNC(=O)C1CC(=O)N(CCc2ccccc2)C1)c1ccccc1 (stereo not drawn)	mHTT-CaM PPI inh 79.5
Cc1ccc(C)c(N2CCN(c3ncnc4c3nc3n4CCCC3)CC2)c1	none
COCOCCn1cc(CN2CCS(=O)(=O)N(Cc3ccc(-c4ccc(F)cc4)cc3)C(CC(C)C)C2=O)nn1 (stereo not drawn)	mHTT-CaM PPI inh 69
NC(=O)c1ccc(NC(=O)C2CC(=O)N(CCc3c[nH]c4ccc(Cl)cc34)C2)cc1 (stereo not drawn)	mHTT-CaM PPI inh 100.1
Cc1cc(Cl)ccc1NC(=O)C(N)=O	none
c1ccc(Oc2nc(N3CCCCC3)nc3c2CN(Cc2cccnc2)CC3)cc1	mHTT-CaM PPI inh 52.8
CCOc1ccc(N2CC(c3nnc(NC(=O)c4ccc(Cl)cc4)o3)CC2=O)cc1 (stereo not drawn)	none
O=C(NN1CCOCC1)c1cccc(Br)c1	none
Cc1ccnc(NC(c2cccnc2)c2ccc3ccc(C)nc3c2O)c1 (stereo not drawn)	mHTT-CaM PPI inh 76
Clc1cc(Br)ccc1OCc1nc(-c2ccccc2)no1	none
Cc1cc(C)cc(C(=O)N2CCCC(C(=O)NC3CCCCCC3)C2)c1 (stereo not drawn)	none
COc1ccc(/C=C2/SC(=N)NC2=O)c(OC)c1OC	none
CC(=O)N1CCCC(c2ccnc(Nc3ccc(F)cc3)n2)C1 (stereo not drawn)	none
N#CC1=C(N)SC(N)=C(C#N)C1c1ccc(O)cc1	none
O=S(=O)(c1ccc2[nH]c3c(c2c1)CCCCC3)N1CCC2(CC1)OCCO2	mHTT-CaM PPI inh 58
O=S(=O)(c1cccn2cnnc12)N(Cc1ccc(F)cc1)c1ccc(F)cc1	none
Cc1ccc([C@H]2C[C@H](n3cc(C4CC4)nn3)[C@@H](O)CN2CC2CCCCC2)cc1	none
C#CCSc1n[nH]c(-c2ccc(C(F)(F)F)cc2)n1	none (no result: mHTT-CaM PPI inh)
O=S(=O)(C=Cc1ccccc1)N1CCCC(c2nnc(C(F)(F)F)o2)C1 (stereo not drawn)	none
CC(=O)N1c2c(cc(Br)cc2S(=O)(=O)Nc2cccc(C(F)(F)F)c2)CC1C (stereo not drawn)	none
CN(C)S(=O)(=O)N1CCCC2(C1)Nc1ccccc1NC2=NCc1ccccc1 (stereo not drawn)	mHTT-CaM PPI inh 54
O=C(NC1CCCC1)C1CC(=O)N(CCc2c[nH]c3ccc(Cl)cc23)C1 (stereo not drawn)	mHTT-CaM PPI inh 65
Cc1ccc(N2CCN(C(=O)c3ccnc(N4CCNC(c5ccccc5)C4)c3)CC2)cc1 (stereo not drawn)	none
O=C(C[C@H]1C(=O)N(Cc2cccnc2)C[C@@H]1Cc1ccccc1)Nc1ccc(Br)cc1	none
CCN(c1ccc(C)c(C)c1)S(=O)(=O)c1ccc2c(c1)CC(C)N2C(C)=O (stereo not drawn)	mHTT-CaM PPI inh 70.0
O=C(NCc1ccc(F)cc1)C1Oc2ccccc2NC1=O (stereo not drawn)	none
Cc1cc(=O)n(CC(=O)Nc2ccc(Cl)cc2)c(N2CCCC2)n1	mHTT-CaM PPI inh 58
Nc1ccc(-c2nc3ccc(Oc4ccc5nc(-c6ccc(N)cc6)[nH]c5c4)cc3[nH]2)cc1	mHTT-CaM PPI inh 84
O=C(Nc1cc(-c2ccco2)nn1CCO)c1cnccn1	mHTT-CaM PPI inh 92.2
CC(=O)N(C)c1ccc(OCC(O)Cn2c3ccccc3c3ccccc32)cc1 (stereo not drawn)	mHTT-CaM PPI inh 72.7
C=C1CCN([C@@H](CC(C)C)C(=O)NCc2ccc(OC)cc2)S(=O)(=O)c2ccccc21	none
O=C(Nc1ccccc1F)C1CCN(c2ncnc3c2nc2n3CCCCC2)CC1	Pf apPOL inh 96
COc1ccc(C2=N/C(=C/c3cc(OC)c(OC)c(OC)c3)C(=O)O2)cc1OC	none
CSc1nnc2c(n1)OC(c1cc3c(cc1[N+](=O)[O-])OCO3)N(C(C)=O)c1ccccc1-2 (stereo not drawn)	none
O=C(C1Cc2cc(C(F)(F)F)ccc2N2CCSCC12)N1CCOCC1 (stereo not drawn)	mHTT-CaM PPI inh 83
Oc1c(C(Nc2cccc(C(F)(F)F)c2)c2cccnc2)ccc2cccnc12 (stereo not drawn)	mHTT-CaM PPI inh 99
Cc1cc(Oc2ccc([N+](=O)[O-])cc2)nc(-n2nc(C)cc2C)n1	none
COc1ccc(CNC(=O)c2cn3ccccc3n2)cc1	none
Cc1cc(C)c(NC(=O)C(Br)C(C)C)c(C)c1 (stereo not drawn)	none
COc1ccc2[nH]cc(CCN3CC(C(=O)Nc4cccc(C)c4C)CC3=O)c2c1 (stereo not drawn)	none
Cc1nn(Cc2ccc(C(=O)Sc3ccc(C(F)(F)F)cn3)o2)c(C)c1Br	none (no result: mHTT-CaM PPI inh)
CCc1ccc(N2CCN(C(=O)CC(C)C)C(C)C2=O)cc1 (stereo not drawn)	none
O=C(CSc1nnc(-c2cccnc2)n1-n1cccc1)Nc1cccc(C(F)(F)F)c1	none
CCCc1cc(C2CCCN2C(=O)c2c(F)cccc2F)no1 (stereo not drawn)	none
Cc1ccc(N2C=NS(=O)(=O)c3cccnc32)cc1F	none
Cc1ccc(CN2CCN(C3CCN(C(=O)Nc4ccc(C)cc4)CC3)C2=O)cc1	none
Cn1c(C2CCN(C(=O)c3cccc(Cl)c3)C2)nc2cccnc21 (stereo not drawn)	none
COc1ccc(Cl)cc1C(=O)Nc1cc(-n2c(C)nc3ccccc3c2=O)ccc1F	none
COc1ccc(OC)c(CN2CCc3nc(Nc4ccc5c(c4)OCCO5)ncc3C2)c1	mHTT-CaM PPI inh 50
Cc1noc(-c2cccs2)c1C(=O)NCCc1ccc(F)cc1	none
Cc1cccc(NC2=C(NCCO)C(=O)c3ccccc3C2=O)c1	mHTT-CaM PPI inh 74.1
O=c1[nH]c(=O)n(-c2cccc(F)c2)c(O)c1C=C1C=Nc2ccc(Br)cc21	none
Cc1ccccc1C(=O)Nc1ccccc1F	none
Cc1occc1C(=O)Nc1ccc(C(C)C)cc1	none
CC1(C)C2CCC1(C)C(OCC(O)CN1CCN(c3cccc(Cl)c3)CC1)C2 (stereo not drawn)	mHTT-CaM PPI inh 99
Clc1cc(Cl)cc(Nc2ncnc3sc4c(c23)CCCC4)c1	none
O=C(Nc1cccc(F)c1)c1ccc(N2CCC(NCc3ccccc3O)C2)nc1 (stereo not drawn)	none
O=C(Nc1ncccn1)c1c(O)c2cccc3c2n(c1=O)CCC3	mHTT-CaM PPI inh 56
Cc1ccc(C)c(Cc2c(C)nc3c(C(=O)NCc4ccc(F)cc4)cnn3c2C)c1	none
COc1cccc(C2C3=C(CC(C)(C)CC3=O)NC3=C2C(=O)c2ccccc23)c1OC (stereo not drawn)	none
CCCCC[C@H](C)N1C[C@@H](COCc2ccccc2)Oc2cc(N3CC[C@H](N(C)C)C3)ccc2S1(=O)=O	none
